Our source for the fold change, cell count and z-score values is PubChem BioAssay.

Activity calls are given as the source filed them.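 The calls were made as follows, unless noted: active = compounds whose cell count with miR-34 switched on is under 0.7 times the count with it off; inactive = the rest.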

A short description of test [1]: sensitizers of A549 cells to miR-34 induction, primary screen, imaging, A549 dox-inducible miR-34, nuclei and caspase counts (AID 1347080). To be noted: A549 miR-34 inducible, Hoechst nuclei count, 48 h.
Test [2] can be described thus: survival rescue of mitochondrial mutant cells in low glucose, primary screen, MELAS cybrids, Rieske KO mouse fibroblasts, CellTiter-Glo (AID 1508586;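 active = mean z-score across replicates of 1.96 or higher in either the MELAS or the Rieske mutant cell line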;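 also: z relative to plate mean and SD of compound and empty wells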). (Cellular ATP, detected with luciferase, serves as a proxy for viable cell number.)
The mark [3] stands for this setting: stronger effect = lower value, cell number ratio, induced over uninduced.
The mark [4] stands for this setting: measured here: relative caspase fold change +Dox/-Dox.
[5] abbreviates: measured here: total cells with miR-34 induction, stronger effect = lower value.
Setting [6] is: measured here: total cells without miR-34 induction.
[7] abbreviates: MELAS cybrid survival, CellTiter-Glo 48 h, stronger effect = higher value.
The mark [8] stands for this setting: Rieske KO mouse fibroblast survival, CellTiter-Glo 72 h.
Also: test concentration not given here.

`COC1C[C@H]2CCC(C)[C@@](O)(O2)C(=O)C(=O)N2CCCC[C@H]2C(=O)OC(C(C)CC2CCC(OP(C)(C)=O)C(OC)C2)CC(=O)C(C)C=C(C)C(O)C(OC)C(=O)C(C)CC(C)C=CC=CC=C1C` (stereo partly drawn): the figures for the fold change in test [1] (setting [3]) and in test [1] (setting [4]) were 1.07 (inactive) and 0.835, respectively. The cell count in test [1] (setting [5]) stood at 4570; in test [1] (setting [6]) it was 4270. Further, the z-score in test [2] (setting [7]) was 0.709 (inactive); in test [2] (setting [8]), 1.92.
With `Cn1c(=O)c(F)c(Nc2ccc(I)cc2F)c2c(=O)n(CC(O)CO)cnc21` (stereo not drawn), the fold change in test [1] (setting [3]) is 1.04 (inactive); in test [1] (setting [4]) it was 0.57. Also, the cell count turned out to be 3130 in test [1] (setting [5]) and 3010 in test [1] (setting [6]). Besides, the z-score in test [2] (setting [7]) was -0.414 (inactive); in test [2] (setting [8]) it was -1.17.
For the compound `CCN1CC(C)n2c(c(O)c3c(=O)n(Cc4ccc(F)c(Cl)c4)nc(C(=O)NC)c32)C1=O` (stereo not drawn), the fold change in test [1] (setting [3]) was 1.07 (inactive); in test [1] (setting [4]) it was 0.451. For the same compound, the results for the cell count in test [1] (setting [5]) and in test [1] (setting [6]) were 7640 and 7150, respectively. The z-score in test [2] (setting [7]) is -0.423 (inactive); in test [2] (setting [8]) it was 0.325.
On to `O=C(Nc1cccc(Cl)c1)c1ccccn1`, for which the figures for the fold change in test [1] (setting [3]) and in test [1] (setting [4]) were 0.981 (inactive) and 0.991, respectively. The cell count in test [1] (setting [5]) turned out to be 7550; in test [1] (setting [6]) it was 7700. For the same compound, the z-score in test [2] (setting [7]) was 0.406 (inactive); in test [2] (setting [8]) it was -0.326.
With `CNC(=O)c1ccccc1Sc1ccc2c(C=Cc3ccccn3)n[nH]c2c1`, the results for the fold change in test [1] (setting [3]) and in test [1] (setting [4]) were 0.918 (inactive) and 0.851, respectively. For the same compound, the cell count in test [1] (setting [5]) was 2240; in test [1] (setting [6]), 2440. Further, the z-score was 1.15 (inactive) in test [2] (setting [7]) and -0.442 in test [2] (setting [8]).
On to `CCOc1nc2cccc(C(=O)O)c2n1Cc1ccc(-c2ccccc2-c2noc(=O)[nH]2)cc1`, for which the fold change was 0.988 (inactive) in test [1] (setting [3]) and 0.55 in test [1] (setting [4]). Also, the cell count in test [1] (setting [5]) is 8580; in test [1] (setting [6]) it was 8680. Also, the z-score in test [2] (setting [7]) was -0.267 (inactive); in test [2] (setting [8]), -0.0268.
As to `Cn1cc(C=CC(=O)c2cccc(F)c2)cc1C=CC(=O)NO`, the fold change in test [1] (setting [3]) was 0.9 (inactive); in test [1] (setting [4]), 1.19. The cell count turned out to be 7610 in test [1] (setting [5]) and 8450 in test [1] (setting [6]). In addition, the z-score in test [2] (setting [7]) was -0.416 (inactive); in test [2] (setting [8]) it was 0.68.
For the compound `CC[C@]1(O)C[C@H]2CN(CCc3c([nH]c4ccccc34)[C@@](C(=O)OC)(c3cc4c(cc3OC)N(C)[C@@H]3C45CCN4CC=C[C@@](CC)(C(OC(C)=O)[C@]3(O)C(=O)OC)[C@H]45)C2)C1` (stereo partly drawn), the results for the fold change in test [1] (setting [3]) and in test [1] (setting [4]) were 1.18 (inactive) and 0.78, respectively. The figures for the cell count in test [1] (setting [5]) and in test [1] (setting [6]) were 1480 and 1260, respectively. The z-score was 0.649 (inactive) in test [2] (setting [7]) and -0.168 in test [2] (setting [8]).
For `C=C1c2cccc(O)c2C(O)=C2C(=O)[C@]3(O)C(O)=C(C(N)=O)C(=O)C(N(C)C)[C@@H]3C(O)[C@H]12` (stereo partly drawn), the fold change in test [1] (setting [3]) was 0.858 (inactive); in test [1] (setting [4]) it was 1.09. For the same compound, the cell count in test [1] (setting [5]) is 7630; in test [1] (setting [6]), 8890. In addition, the figures for the z-score in test [2] (setting [7]) and in test [2] (setting [8]) were 5.63 (active) and 0.965, respectively.
As to `CCC(=O)O[C@@]1(C(=O)CCl)C(C)C[C@H]2[C@@H]3CC(F)C4=CC(=O)C=C[C@]4(C)[C@]3(F)C(O)C[C@@]21C` (stereo partly drawn), the fold change was 0.853 (inactive) in test [1] (setting [3]) and 0.626 in test [1] (setting [4]). The figures for the cell count in test [1] (setting [5]) and in test [1] (setting [6]) were 4930 and 5780, respectively. The figures for the z-score in test [2] (setting [7]) and in test [2] (setting [8]) were -0.347 (inactive) and -0.183, respectively.
For `CNC(=O)C(c1ccccc1)N1CCc2cc(OC)c(OC)cc2C1CCc1ccc(C(F)(F)F)cc1` (stereo not drawn), the fold change in test [1] (setting [3]) is 1.06 (inactive); in test [1] (setting [4]), 0.482. For the same compound, the cell count in test [1] (setting [5]) worked out at 6530; in test [1] (setting [6]), 6180. Also, the results for the z-score in test [2] (setting [7]) and in test [2] (setting [8]) were -0.149 (inactive) and 0.101, respectively.
For the compound `COc1cc(C2Oc3ccc(C4Oc5cc(O)cc(O)c5C(=O)C4O)cc3OC2CO)ccc1O` (stereo not drawn), the fold change is 0.913 (inactive) in test [1] (setting [3]) and 0.744 in test [1] (setting [4]). Further, the cell count in test [1] (setting [5]) came to 8070; in test [1] (setting [6]), 8840. For the same compound, the z-score is -0.245 (inactive) in test [2] (setting [7]) and -0.07 in test [2] (setting [8]).
Regarding `CN(C)C1C(=O)C(C(N)=O)=C(O)[C@@]2(O)C(=O)C3=C(O)c4c(O)ccc(Cl)c4C(O)[C@H]3C[C@@H]12` (stereo partly drawn), the fold change was 0.836 (inactive) in test [1] (setting [3]) and 1.66 in test [1] (setting [4]). Besides, the values for the cell count in test [1] (setting [5]) and in test [1] (setting [6]) were 6970 and 8340, respectively. In addition, the results for the z-score in test [2] (setting [7]) and in test [2] (setting [8]) were 3.28 (active) and 5.13, respectively.
Consider `Oc1ccc(OC2CCCCO2)cc1` (stereo not drawn), for which the fold change in test [1] (setting [3]) was 0.945 (inactive); in test [1] (setting [4]), 0.827. In addition, the cell count in test [1] (setting [5]) came out at 7580; in test [1] (setting [6]), 8020. Besides, the results for the z-score in test [2] (setting [7]) and in test [2] (setting [8]) were -0.229 (inactive) and -0.263, respectively.
Turning to `COC1C(=O)[C@]2(C)C(OC)C[C@H]3OC[C@@]3(OC(C)=O)[C@H]2C(OC(=O)c2ccccc2)[C@@]2(O)CC(OC(=O)C(O)C(NC(=O)OC(C)(C)C)c3ccccc3)C(C)=C1C2(C)C` (stereo partly drawn), the fold change in test [1] (setting [3]) was 1.03 (inactive); in test [1] (setting [4]), 0.843. Further, the cell count worked out at 2690 in test [1] (setting [5]) and 2620 in test [1] (setting [6]). In addition, the values for the z-score in test [2] (setting [7]) and in test [2] (setting [8]) were 1.6 (inactive) and -0.148, respectively.
Regarding `CN1CCCC1CCO[C@](C)(c1ccccc1)c1ccc(Cl)cc1` (stereo partly drawn), the fold change in test [1] (setting [3]) was 0.919 (inactive); in test [1] (setting [4]) it was 1.18. For the same compound, the cell count in test [1] (setting [5]) was found to be 7530; in test [1] (setting [6]), 8200. For the same compound, the z-score is -0.384 (inactive) in test [2] (setting [7]) and 0.111 in test [2] (setting [8]).
As to `CC(C)N(CCC(c1ccccc1)c1cc(CO)ccc1O)C(C)C` (stereo not drawn), the fold change in test [1] (setting [3]) was 0.934 (inactive); in test [1] (setting [4]) it was 1.04. For the same compound, the results for the cell count in test [1] (setting [5]) and in test [1] (setting [6]) were 9810 and 10500, respectively. The figures for the z-score in test [2] (setting [7]) and in test [2] (setting [8]) were -0.366 (inactive) and 0.299, respectively.
With `Cc1cc(OCCCS(C)(=O)=O)cc(C)c1-c1cccc(COc2ccc3c(c2)OCC3CC(=O)O)c1` (stereo not drawn), the fold change in test [1] (setting [3]) is 0.928 (inactive); in test [1] (setting [4]) it was 0.766. For the same compound, the results for the cell count in test [1] (setting [5]) and in test [1] (setting [6]) were 7480 and 8070, respectively. In addition, the z-score in test [2] (setting [7]) was -0.428 (inactive); in test [2] (setting [8]), 0.0224.
As for `CC(=O)c1cc([N+](=O)[O-])c(Sc2cccc(Cl)c2Cl)s1`, the values for the fold change in test [1] (setting [3]) and in test [1] (setting [4]) were 0.882 (inactive) and 0.345, respectively. Moreover, the cell count amounted to 7980 in test [1] (setting [5]) and 9050 in test [1] (setting [6]). In addition, the z-score in test [2] (setting [7]) was -0.31 (inactive); in test [2] (setting [8]), 0.849.
As to `CC1=C(C(=O)OC2CCCCC2)C(c2ccc([N+](=O)[O-])cc2)C2=C(CC(C)(C)CC2=O)N1` (stereo not drawn), the fold change in test [1] (setting [3]) is 1.46 (inactive); in test [1] (setting [4]), 0.547. In addition, the cell count came to 1480 in test [1] (setting [5]) and 1010 in test [1] (setting [6]). Moreover, the z-score is -0.282 (inactive) in test [2] (setting [7]) and -2.79 in test [2] (setting [8]).
As to `OCC(O)C(O)CO` (stereo not drawn), the fold change in test [1] (setting [3]) is 0.967 (inactive); in test [1] (setting [4]) it was 0.463. Besides, the cell count in test [1] (setting [5]) is 8430; in test [1] (setting [6]), 8720. The z-score in test [2] (setting [7]) is -0.193 (inactive); in test [2] (setting [8]), -0.162.
Regarding `Cc1c(CN2CCN(C(=O)C(C)O)CC2)sc2c(N3CCOCC3)nc(-c3cnc(N)nc3)nc12` (stereo not drawn), the fold change was 1.11 (inactive) in test [1] (setting [3]) and 0.549 in test [1] (setting [4]). Besides, the cell count in test [1] (setting [5]) came to 2480; in test [1] (setting [6]), 2230. The z-score in test [2] (setting [7]) is 2.06 (active); in test [2] (setting [8]) it was -2.39.
Regarding `C[C@@H]1COc2c(N3CCN(C)CC3)c(F)cc3c(=O)c(C(=O)O)cn1c23`, the fold change in test [1] (setting [3]) is 0.906 (inactive); in test [1] (setting [4]), 0.634. The cell count in test [1] (setting [5]) is 8330; in test [1] (setting [6]), 9190. The z-score in test [2] (setting [7]) was -0.0742 (inactive); in test [2] (setting [8]), 0.213.
